Data reported in PubChem BioAssay (NCATS).
Inconclusive results are not listed. Calls of active or inactive are those of the source. Unless noted, calls come from the whole dose curve; as a rule, active = well fitted curve in either direction with a large enough effect (not every such curve was filed as active); inconclusive = small, poorly fitted or top-dose-only effect, or another doubt; inactive = flat fitted curve, though single readings scatter.

How the values were obtained:
[1] = biological target: Lysosomal acid glucosylceramidase (Homo sapiens) (UniProt P04062); experiment: Glucocerebrosidase-p2 (AID 348; in the data active = potency below about 10 µM; note: potency is the fitted concentration of half-maximal effect); conditions: purified GBA, blue fluorogenic substrate, 40 min
Sequence of Lysosomal acid glucosylceramidase (Homo sapiens) (P04062 whole entry, looked up): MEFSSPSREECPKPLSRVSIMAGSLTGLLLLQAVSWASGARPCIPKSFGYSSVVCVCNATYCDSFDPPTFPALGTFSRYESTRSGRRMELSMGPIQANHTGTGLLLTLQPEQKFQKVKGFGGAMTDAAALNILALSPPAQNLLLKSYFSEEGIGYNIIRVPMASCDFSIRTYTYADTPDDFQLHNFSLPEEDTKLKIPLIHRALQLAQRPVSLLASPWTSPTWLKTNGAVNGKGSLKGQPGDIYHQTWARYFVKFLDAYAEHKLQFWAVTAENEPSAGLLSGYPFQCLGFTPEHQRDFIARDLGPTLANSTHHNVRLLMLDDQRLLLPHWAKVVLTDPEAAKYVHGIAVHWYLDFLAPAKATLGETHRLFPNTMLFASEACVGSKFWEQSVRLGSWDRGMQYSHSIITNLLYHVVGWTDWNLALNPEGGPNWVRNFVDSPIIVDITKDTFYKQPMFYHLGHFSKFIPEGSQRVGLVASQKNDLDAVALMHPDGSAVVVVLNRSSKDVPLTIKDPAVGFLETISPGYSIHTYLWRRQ
Method in brief: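 Normal human glucocerebrosidase (0.2 nM) with blue fluorogenic substrate (80 uM final) in citrate/phosphate pH 5.9 with 10mM sodium taurocholate, 0.01% tween-20; 40 min RT, NaOH/glycine stop; fluorescence Ex 365/Em 440; AC50 from a titration from 0.6 nM upwards.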

[2] = AP1 Signaling Pathway (AID 357); conditions: ME-180 AP-1-bla reporter, EGF-induced, beta-lactamase ratio, 5 h; at 7.69 µM (top of the series) unless noted;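 note: ME-180 reporter cells stimulated with EGF at its EC50 level; % is set by controls: 0 for no effect and ±100 for the full control effect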
Method in brief: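 Titration-series screen for positive or negative modulators of EC50 EGF-induced signaling in ME-180 cells carrying an AP-1-driven beta-lactamase reporter. After 5 hours at 37 degrees Celsius, CCF4 460nm/530nm emission ratio gave %Activity; AC50 values derived.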

[3] = NFAT Signaling Pathway (AID 444); conditions: Jurkat NFAT-bla M1, carbachol, beta-lactamase ratio, 5 h; at 7.69 µM (top of the series) unless noted;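 note: carbachol stimulus at about its EC50 of 1 µM final; % is set by controls: 0 for no effect and ±100 for the full control effect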
Method in brief: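 Read-out: CCF4 FRET ratio (460 nm/530 nm) after 1 h RT dye loading, used for %activity and AC50 from titration series. Cells: Jurkat NFAT-β-lactamase/M1 line, treated with compound plus 1 uM carbachol for 5 h, 37 °C.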

[4] = Stat Signaling Pathway (AID 446); conditions: ME-180 (cervical carcinoma) SIE beta-lactamase reporter, IL-6 stimulated, 5 h; at 7.69 µM (top of the series) unless noted;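 note: ME-180 cervical cancer cells given 40 pM IL-6 alongside compound; SIE-controlled beta-lactamase reporter measured as 460/530 nm FRET emission ratio; % is set by controls: 0 for no effect and ±100 for the full control effect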
Method in brief: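 Compound effects on IL-6-induced STAT reporter activity were measured in ME-180 cells. After overnight culture, cells were co-treated with 40 pM IL-6 for 5 hrs before beta-lactamase substrate loading at room temperature.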

[5] = biological target: Glucocorticoid receptor (Homo sapiens) (UniProt P04150); experiment: GR-GFP Redistribution (AID 450;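 active = compounds whose dose series gives a full or clear partial fitted curve of increased nuclear translocation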; note: potency is the fitted concentration of half-maximal effect); conditions: U2OS GR-GFP nuclear translocation, laser cytometry, 2 h
Sequence of Glucocorticoid receptor (Homo sapiens) (P04150 whole entry, looked up, the tested form may be a part): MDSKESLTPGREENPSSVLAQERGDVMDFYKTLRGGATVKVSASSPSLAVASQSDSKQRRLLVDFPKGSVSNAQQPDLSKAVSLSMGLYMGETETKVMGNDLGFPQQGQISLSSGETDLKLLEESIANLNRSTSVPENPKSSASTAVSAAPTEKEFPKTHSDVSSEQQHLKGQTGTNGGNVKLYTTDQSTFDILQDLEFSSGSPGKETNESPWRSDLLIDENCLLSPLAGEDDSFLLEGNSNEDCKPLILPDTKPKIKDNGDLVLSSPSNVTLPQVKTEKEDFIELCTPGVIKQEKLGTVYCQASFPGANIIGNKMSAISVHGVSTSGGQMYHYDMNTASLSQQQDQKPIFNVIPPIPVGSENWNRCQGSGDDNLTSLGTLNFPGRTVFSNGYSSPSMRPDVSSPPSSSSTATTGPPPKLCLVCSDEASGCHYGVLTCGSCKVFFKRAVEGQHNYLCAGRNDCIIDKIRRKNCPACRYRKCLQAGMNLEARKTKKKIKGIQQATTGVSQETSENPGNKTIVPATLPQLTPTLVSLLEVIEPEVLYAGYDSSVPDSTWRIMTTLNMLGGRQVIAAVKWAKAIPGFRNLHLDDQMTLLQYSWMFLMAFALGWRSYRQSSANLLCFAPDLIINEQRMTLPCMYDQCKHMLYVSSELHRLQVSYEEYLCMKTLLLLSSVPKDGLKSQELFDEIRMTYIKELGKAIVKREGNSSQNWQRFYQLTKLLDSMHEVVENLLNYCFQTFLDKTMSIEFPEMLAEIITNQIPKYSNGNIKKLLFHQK

[6] = biological target: Glucocorticoid receptor (Homo sapiens) (UniProt P04150); experiment: GR-EFC Redistribution (AID 451; calls by dose curve; note: potency is the fitted concentration of half-maximal effect); conditions: CHO-K1 GR-EFC translocation, beta-gal luminescence, 2 h
Method in brief: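 Translocation of GR-ED fusion to nuclear EA restores b-gal, read by luminescence after 1 h room-temperature detection. Engineered CHO-K1 biosensor cells, 1,000/well, exposed 2 h at 37 C to titrations up to 46 uM final.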

[7] = biological target: Mitogen-activated protein kinase 10 (Mus musculus) (UniProt Q61831); experiment: JNK3 AlphaScreen Assay (AID 530); conditions: JNK3 lysate, c-Jun phosphorylation; series mostly up to 11.4 µM;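 note: kinase came from lysate of stimulated human HepG2 cells; signal reports phosphorylation of biotinylated GST-cJun 1-79 at Ser73 with 10 µM ATP; % is set by controls: 0 for no effect and ±100 for the full control effect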
Method in brief: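 Kinase buffer: 20 mM Tris-HCl pH 7.6, 10 mM MgCl2, 1 mM DTT, 0.1 mM Na3VO4, 0.01% Tween-20; ATP 10 uM. Substrate biotin-GST-cJun(1-79), enzyme from activated HepG2 lysates. Detection by Ser73 phospho-antibody AlphaScreen.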

[8] = biological target: 3',5'-cyclic-AMP phosphodiesterase 4B (Homo sapiens) (UniProt Q07343); experiment: qHTS Assay for Inhibitors of PDE-IV (AID 607; active = well fitted activation curve with a large enough effect in the main read-out, with a control signal flat, not every such curve was filed as active; note: % of control where 0% means no effect); conditions: HEK293 ACTOne CNG channel cells, membrane potential fluorescence; series mostly up to 22.9 µM
Sequence of 3',5'-cyclic-AMP phosphodiesterase 4B (Homo sapiens) (Q07343 whole entry, looked up): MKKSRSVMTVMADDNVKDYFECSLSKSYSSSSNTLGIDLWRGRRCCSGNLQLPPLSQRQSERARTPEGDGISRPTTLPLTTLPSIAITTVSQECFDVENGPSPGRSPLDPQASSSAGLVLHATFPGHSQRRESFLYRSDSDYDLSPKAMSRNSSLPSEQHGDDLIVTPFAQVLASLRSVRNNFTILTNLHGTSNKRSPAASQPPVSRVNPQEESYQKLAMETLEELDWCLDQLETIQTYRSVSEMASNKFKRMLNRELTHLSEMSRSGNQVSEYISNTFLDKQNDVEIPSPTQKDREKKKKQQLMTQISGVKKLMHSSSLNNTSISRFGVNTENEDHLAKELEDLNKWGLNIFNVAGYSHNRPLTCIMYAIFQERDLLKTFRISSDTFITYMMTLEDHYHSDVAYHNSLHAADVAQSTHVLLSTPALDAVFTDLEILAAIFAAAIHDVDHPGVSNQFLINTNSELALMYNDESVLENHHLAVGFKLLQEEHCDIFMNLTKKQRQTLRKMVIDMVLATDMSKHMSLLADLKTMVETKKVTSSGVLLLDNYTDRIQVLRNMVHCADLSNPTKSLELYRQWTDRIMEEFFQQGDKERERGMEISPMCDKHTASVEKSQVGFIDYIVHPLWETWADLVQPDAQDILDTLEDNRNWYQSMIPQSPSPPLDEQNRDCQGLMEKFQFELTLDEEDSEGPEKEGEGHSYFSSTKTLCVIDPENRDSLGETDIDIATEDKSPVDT
Method in brief: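 ACTOne HEK293 cells carry a modified cAMP-gated CNG channel and express endogenous PDE4; plated 1000 cells/well, compounds up to 22.9 uM final. Membrane-potential dye fluorescence (ex 535/em 590) was read; parental cells received 10 uM forskolin + 100 uM RO 20-1724.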

O=C(O)/C(Cc1cn[nH]n1)=N\O
inactive: Potency [1] > 11.4 µM | activity change, negative = inhibition [2] 16.4% | activity change, negative = inhibition [3] 0.206% | activity, negative = inhibition [4] 1.63% | Potency [5] > 46 µM | Potency [6] > 9.22 µM | Potency [7] | Potency [8]

O=C1c2ccccc2-c2ccc(N=[N+]([O-])c3ccc4c(c3)C(=O)c3ccccc3-4)cc21
inactive: Potency [1] > 11.4 µM | activity change, negative = inhibition [2] 5.38% | activity change, negative = inhibition [3] 10.2% | activity, negative = inhibition [4] 7.21% | Potency [5] > 46 µM | Potency [6] > 9.22 µM | Potency [7] | Potency [8]

Cc1nc2sc3c(c2c(=O)[nH]1)CCCC3
inactive: Potency [1] > 11.4 µM | activity change, negative = inhibition [2] 10.8% | activity change, negative = inhibition [3] -6.08% | activity, negative = inhibition [4] 6.96% | Potency [5] > 46 µM | Potency [6] > 9.22 µM | Potency [7] | Potency [8]

CN(C)Cc1cc(C(=O)O)cc(CN(C)C)c1O
inactive: Potency [1] > 11.4 µM | activity change, negative = inhibition [2] 4.91% | activity change, negative = inhibition [3] 3.37% | activity, negative = inhibition [4] -1.77% | Potency [5] > 46 µM | Potency [6] > 9.22 µM | Potency [7] | Potency [8]

CN1CCN(c2ccc3nc(-c4ccc5nc(-c6ccc(O)cc6)[nH]c5c4)[nH]c3c2)CC1
inactive: Potency [1] > 11.4 µM | activity change, negative = inhibition [2] -22.4% | activity change, negative = inhibition [3] -8.32% | activity, negative = inhibition [4] 23.8% | Potency [5] > 46 µM | Potency [6] > 9.22 µM | Potency [7] | Potency [8]

O[C@H]([C@H](O)[C@@H](O)c1nc2ccccc2[nH]1)[C@@H](O)c1nc2ccccc2[nH]1
inactive: Potency [1] > 11.4 µM | activity change, negative = inhibition [2] 6.21% | activity change, negative = inhibition [3] 19.9% | activity, negative = inhibition [4] 6.86% | Potency [5] > 46 µM | Potency [6] > 9.22 µM | Potency [7] | Potency [8]

CNC/C(Cl)=N/S(=O)(=O)c1ccc(C)cc1
inactive: Potency [1] > 11.4 µM | activity change, negative = inhibition [2] -4.53% | activity change, negative = inhibition [3] 8.45% | activity, negative = inhibition [4] 2.28% | Potency [5] > 46 µM | Potency [6] > 9.22 µM | Potency [7] | Potency [8]

O=C(O)c1cncc(C(=O)O)c1
inactive: Potency [1] > 11.4 µM | activity change, negative = inhibition [2] 1.97% | activity change, negative = inhibition [3] 3.72% | activity, negative = inhibition [4] 6.17% | Potency [5] > 46 µM | Potency [6] > 9.22 µM | Potency [7] | Potency [8]

NC(=O)C[C@@H](N)c1nn[nH]n1
inactive: Potency [1] > 11.4 µM | activity change, negative = inhibition [2] 9.01% | activity change, negative = inhibition [3] 14.8% | activity, negative = inhibition [4] 9.79% | Potency [5] > 46 µM | Potency [6] > 9.22 µM | Potency [7] | Potency [8]

Cc1nc2ccccc2nc1N1CCCC1
inactive: Potency [1] > 11.4 µM | activity change, negative = inhibition [2] 2.88% | activity change, negative = inhibition [3] 0.00129% | activity, negative = inhibition [4] 3.44% | Potency [5] > 46 µM | Potency [6] > 9.22 µM | Potency [7] | Potency [8]

NC1=N[C@H](c2ccc(Cl)cc2)N(c2ccc(S(=O)(=O)Nc3ncccn3)cc2)C(N)=N1
inactive: Potency [1] > 11.4 µM | activity change, negative = inhibition [2] -10.6% | activity change, negative = inhibition [3] -0.0424% | activity, negative = inhibition [4] -0.946% | Potency [5] > 46 µM | Potency [6] > 9.22 µM | Potency [7] | Potency [8]

O=C1c2ccccc2[C@@H]([C@@H]2c3ccccc3C(=O)c3cc(Br)ccc32)c2ccc(Br)cc21
inactive: Potency [1] > 11.4 µM | activity change, negative = inhibition [2] -5.16% | activity change, negative = inhibition [3] -5.27% | activity, negative = inhibition [4] 8.23% | Potency [5] > 46 µM | Potency [6] > 9.22 µM | Potency [7] | Potency [8]

Cc1cc(Cl)ccc1OCC(=O)Oc1c(Cl)c(Cl)c(Cl)c(Cl)c1Cl
inactive: Potency [1] > 11.4 µM | activity change, negative = inhibition [2] 0.808% | activity change, negative = inhibition [3] -13.6% | activity, negative = inhibition [4] -0.45% | Potency [5] > 46 µM | Potency [6] > 9.22 µM | Potency [7] | Potency [8]

CN1CCN(c2ncc3nc(CCc4ccccc4)c(=O)n(CCC#N)c3n2)CC1
inactive: Potency [1] > 11.4 µM | activity change, negative = inhibition [2] -1.24% | activity change, negative = inhibition [3] -8.66% | activity, negative = inhibition [4] -3.93% | Potency [5] > 9.22 µM | Potency [6] > 46 µM | Potency [7] | Potency [8]

NCCOc1ccccn1
inactive: Potency [1] > 11.4 µM | activity change, negative = inhibition [2] 10% | activity change, negative = inhibition [3] 1.74% | activity, negative = inhibition [4] -2.14% | Potency [5] > 46 µM | Potency [6] > 9.22 µM | Potency [7] | Potency [8]

Cc1ccc2nc(-c3ccc(NC(=O)c4ccc(N)cc4)c(S(=O)(=O)O)c3)sc2c1
inactive: Potency [1] > 11.4 µM | activity change, negative = inhibition [2] -3.73% | activity change, negative = inhibition [3] 12.1% | activity, negative = inhibition [4] -11.4% | Potency [5] > 46 µM | Potency [6] > 9.22 µM | Potency [7] | Potency [8]

O=C1c2ccccc2C(=O)c2c(Nc3ccc4c5c(cccc35)C(=O)c3ccccc3-4)cccc21
inactive: Potency [1] > 11.4 µM | activity change, negative = inhibition [2] -3.08% | activity change, negative = inhibition [3] 6.45% | activity, negative = inhibition [4] 0.0671% | Potency [5] > 46 µM | Potency [6] > 9.22 µM | Potency [7] | Potency [8]
